Experimental findings from PubChem BioAssay (EPA / NIEHS) are described below.

SMILES strings stand for the structures. “And” between values parts separate entries of the source, which are not always exact repeats. Equal entries are not always repeated. Where a structure was tested more than once in an assay, its records may differ in their call. The source made the active and inactive calls. The calls were made as follows: active = hit-call score of the fitted dose curve at least 0.9, where 1 is the maximum; inactive = score below 0.9.

The assay in a line: CCTE_Shafer_MEA_dev_mutual_information_norm: CCTE's Neural Network Formation Assay for Mutual Information Normalization, Shafer Lab (AID 2284091).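 As to AC50: potency is for a decrease in mutual information relative to DMSO.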 The protocol: CCTE_Shafer_MEA_dev assay is conducted using Axion Biosystems 48 well microelectrode array (MEA) plates and Maestro recording system. Each well of the MEA plate contains a grid of 16 microelectrodes embedded in the culture surface. Electrically active cells, such as neurons, can be cultured over the electrodes, and electrical activity in these cells can be recorded extracellularly. The spontaneous firing of neurons is captured from each electrode on a microsecond timescale providing both temporally and spatially precise data. […] The CCTE_Shafer_MEA_dev assay uses primary cultures of rat cortical neurons. Recordings are made on days post-plating 5, 7, 9 and 12. As these cultures mature over time, neural networks develop functional activity and form cohesive networks in which electrical activity can be highly coordinated. CCTE_Shafer_MEA_dev_mutual_information_norm is 1 of 19 assay components of the CCTE_Shafer_MEA_dev assay. It is a measure of shared information between electrodes during a recording in a microelectrode array (MEA) using Axion Biosystems Maestro 768 channel amplifier with the AxIS adaptive spike detector. To collapse across multiple recordings made on days post-plating 5, 7, 9 and 12, the trapezoidal area-under-the-curve of the component is calculated.Data from the assay component CCTE_Shafer_MEA_dev_mutual_information_norm was analyzed into 1 assay endpoint. This assay endpoint, CCTE_Shafer_MEA_dev_mutual_information_norm, was analyzed in the negative analysis fitting direction relative to DMSO as the negative control and baseline of activity. Using a type of functional reporter, gain or loss-of-signal activity can be used to understand electrical activity.
On the day prior to culture, each well was coated thoroughly with 150 uL of 0.05% polyethyleneimine (PEI, Sigma Cat P3143) in 50 mM HEPES (Sigma Cat H7523) at a pH of 8. The plate was incubated at 37C for one hour. PEI was rinsed out with 500 uL of sterile water three times. Plates were stored at 4C until the day of culture. This culture was plated at a seeding density of 1.5 x 10^5 cells/well on a 48-well MEA plate, prepared as described above. Cells were administered via a 25 uL media/laminin ([…]; Sigma Cat L2020-1MG) drop directly onto the microelectrode array, as adding the cells with the laminin results in better attachment than pre-coating with laminin. After 2 hours, an additional 475 uL of cortical media was added and the cells returned to the incubator. Exposure starts at day 0 of plating and is continued over twelve days of network development until the experiment is terminated. Cells are fed with fresh medium on DIV 5 and 9, following the recordings on those days. The entire volume of media in the well is exchanged and any vehicle or compound treatment is renewed. Complete details are found in OP-NHEERL/ISTD/SBB/TJS/2015-03-r0 (available on request, email shafer.tim@epa.gov). Measurement of the electrical activity is non-invasive, and recordings can be made from the same plate over multiple different days of the culture. In cortical neurons, this allows for the measurement of extracellular action potentials over the period during which networks form in the MEA plate.
`C=CC1(C)OC(=O)N(c2cc(Cl)cc(Cl)c2)C1=O` (stereo not drawn): the compound was called inactive.
In the case of `C=CCC1=C(C)[C@@H](OC(=O)[C@@H]2[C@@H](C=C(C)C)C2(C)C)CC1=O`, the AC50 is 2.61 µM (active).
Same read-out and setting: in the case of `Cc1c(F)c(F)c(COC(=O)C2C(/C=C(\Cl)C(F)(F)F)C2(C)C)c(F)c1F` (stereo not drawn) it was 0.302 µM (active).
Regarding `CNC(=O)ON=CC(C)(C)SC`, the outcome was inactive.
Still for that read-out and setting: with `COP(N)(=O)SC` (stereo not drawn) the entry was “inactive”.
As for `C=CCC1=C(C)C(OC(=O)C2C(C=C(C)C)C2(C)C)CC1=O` (stereo not drawn), the compound was called inactive and the AC50 was 0.917 µM (active).
As for `CCOc1cc(Oc2ccc(C(F)(F)F)cc2Cl)ccc1[N+](=O)[O-]`, the AC50 was 4.49 µM (active).
Regarding `CCCCC(CC)COC(=O)c1ccccc1C(=O)OCC(CC)CCCC` (stereo not drawn), the AC50 was 1.59 µM (active) and 2.77 µM (active); the outcome was inactive.
For the compound `COC(=O)N(OC)c1ccccc1COc1ccn(-c2ccc(Cl)cc2)n1`, the half-maximal activity concentration (AC50) was 57.3 nM (active) and 9.62 nM (active).
On to `CCCCNC(=O)n1c(NC(=O)OC)nc2ccccc21`, for which the outcome was inactive.
Take `COP(=S)(OC)Oc1nc(Cl)c(Cl)cc1Cl`: the call was inactive.
With `CCOC(=O)CC(SP(=S)(OC)OC)C(=O)OCC` (stereo not drawn), the AC50 was 7.87 µM (active) and 3.88 µM (active).
On to `CCNc1nc(Cl)nc(NC(C)C)n1`, for which the compound was called inactive.
In the case of `Cc1ccc(-c2c(Cl)nc(C#N)n2S(=O)(=O)N(C)C)cc1`, the AC50 was 15.2 µM (active).
For `CC(C)(C)c1ccc(CSc2cnn(C(C)(C)C)c(=O)c2Cl)cc1`, the AC50 is 0.00153 µM (active).
Regarding `CO/C=C(/C(=O)OC)c1ccccc1Oc1cc(Oc2ccccc2C#N)ncn1`, the half-maximal activity concentration (AC50) was 1.11 µM (active) and 985 nM (active).
Same read-out and setting: in the case of `CCCCNC(=O)OCC#CI` it was 1.81 µM (active) and 1.09 µM (active).
As for `N#Cc1nn(-c2c(Cl)cc(C(F)(F)F)cc2Cl)c(N)c1S(=O)C(F)(F)F` (stereo not drawn), the call was inactive.
Regarding `CCCCOC(=O)c1ccccc1C(=O)OCCCC`, the outcome was inactive.
Regarding `CN(C)C(=S)SSC(=S)N(C)C`, the AC50 is 0.00669 µM (active).
On the same count and under the same terms, in the case of `COc1ccc(C(c2ccc(OC)cc2)C(Cl)(Cl)Cl)cc1` it was 1.97 µM (active).

One may read the AC50 as the concentration giving half of the maximal activity seen.
